LMP1 NFkB inh – Epstein-Barr LMP1 NF-kappaB reporter inhibition | LMP1-induced NF-kappaB luciferase reporter cells, luminescence | inhibition, % at 12.5 µM | hit rate 0.69% among 350,000 | AID 504558; in the data active = inhibition above about 41%; inconclusive = no clear call, values can overlap the other calls;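 also: 0% = neutral control wells and 100% = reference inhibitor control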
PGC1a acetyl inh – PGC1a acetylation modulation, inhibitor mode; U2OS PGC1a acetylation, AlphaScreen anti-acetyl-lysine; with virally co-expressed GCN5 acetyltransferase; inhibition, % at 15.6 µM; hit rate 0.17% among 350,000; AID 651687;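 active = every replicate shows inhibition of at least 40%; inconclusive = mean inhibition at least 40% but some replicate below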;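 also: 0% = neutral control wells and 100% = positive control wells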
EWS-Fli block – blocks EWS/Fli oncoprotein-driven transcription; hit rate 0.67% among 350,000; A673 NR0B1-luciferase reporter, viability-normalised; AID 651661; inhibition, % at 12.6 µM;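 active = mean inhibition of at least 50% after viability correction, with every replicate also passing that limit; inconclusive = mean reaches 50% but only one of two replicates passes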;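 also: firefly luciferase signal divided by Alamar Blue viability fluorescence both relative to DMSO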
PAX8 reporter – lowers PAX8-driven luciferase in RMG-I cells; RMG-I TPO-luciferase reporter, SteadyGlo, 24 h; inhibition, % at 12.6 µM; hit rate 1.2% among 360,000; AID 652154;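 active = mean replicate inhibition at least 60% with every replicate also reaching 60%; inconclusive = only one of the two criteria is met; inactive = mean below 60% and not all replicates reaching 60%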;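 also: luciferase light reporting Pax8 driven TPO promoter activity; plate controls were median of neutral control wells for no effect and mitoxantrone controls for full effect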
LGR2 inh – Drosophila LGR2 receptor signaling inhibition. hit rate 0.35% among 380,000. AID 720647. inhibition, % at 9.99 µM. HEK293 LGR2, CRE-luciferase, bursicon-stimulated, 4 h;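 active = drop in luminescence signal, shown as inhibition above about 50% in the replicate tests, limit read from the data, passing the limit was not always enough; inconclusive = probably only some replicates passing the limit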;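 also: agonist challenge used bursicon conditioned medium at about half maximal strength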
TRPM1 prom inh – reduces MITF-dependent TRPM1 promoter luciferase signal. AID 488899. inhibition, % at 12.5 µM. hit rate 0.83% among 330,000. SK-MEL-5 TRPM1 promoter luciferase, 24 h;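 active = mean inhibition across replicates of 60% or more, whatever share of single replicates reaches that level; inconclusive = some that reach 60%, reason not given; inactive = mean inhibition across replicates below 60%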
Numbers without * were called inactive; ? = inconclusive; . = not tested or not shown; ! = not confirmed by another sample. Sampled rows, rich in hits. Any-hit rate of the full collection: about 2.2%.

SMILES	LMP1 NFkB inh	PGC1a acetyl inh	EWS-Fli block	PAX8 reporter	LGR2 inh	TRPM1 prom inh
COc1cc2sc3ccc(C#CC4(O)CCCCC4)cc3c(=O)c2cc1OC	-59.3	.	-10.4	-47.2	94.1*	-34.4
Cc1noc(C)c1NC(=O)N(C)C[C@@H]1OCCCC[C@H](C)Oc2ccc(NC(=O)Nc3cccc4ccccc34)cc2C(=O)N([C@@H](C)CO)C[C@H]1C	.	12.1	-13.3	-12.1	3.5	.
CCCC(=O)NC(c1ccc(C)cc1)c1ccc2cccnc2c1O (centres undefined)	62.5*	24.9	.	.	.	.
CCC(=O)NC(c1cccc([N+](=O)[O-])c1)c1c(OC(C)=O)ccc2ccccc12 (centres undefined)	-5.8	-7.3	.	.	.	6.6
COc1ccc(-c2ccc3c(c2)[C@@H]2[C@@H](CCN2S(=O)(=O)c2ccccc2C)[C@H](CO)N3C)cc1	.	10.7	10.2	-1.8	-14.8	.
C[C@@H]1CCCCO[C@H](CN(C)Cc2ccc3c(c2)OCO3)[C@@H](C)CN([C@H](C)CO)C(=O)c2cc(NC(=O)Nc3ccc(C(F)(F)F)cc3)ccc2O1	.	2.6	-9.6	11.0	12.8	.
Cc1csc(N/N=C/c2ccccn2)n1	?	10.3	42.0	-0.7	68.8*	46.1
COc1ccc(-c2ccc(C3[C@H]4CNC[C@@H]3N4C(=O)Nc3cccc(OC)c3)cc2)cc1 (some centres undefined)	.	-3.7	58.9*!	0.3	-14.4	.
CCCNC(=O)C[C@@H]1CC[C@@H]2[C@H](COC[C@H](O)CN2C(=O)Nc2c(C)noc2C)O1	.	-1.0	-1.2	-3.9	-15.3	.
COc1ccccc1C(NC(C)=O)c1cc(Cl)c2cccnc2c1O (centres undefined)	31.2	46.0*	10.7	48.2	11.8	10.6
CCCCc1ccc(NC(=O)c2cnccn2)cc1	24.0	5.9	0.4	-26.7	64.8*	-40.3
Cc1ccccc1S(=O)(=O)N1C[C@@H](O)COC[C@H]2O[C@H](CC(=O)N3CCOCC3)CC[C@@H]21	.	8.3	4.3	-12.9	1.8	.
Cc1c(/C(O)=C2\C(=O)C(=O)N(CCN(C)C)C2c2cccnc2)cnn1-c1ccccc1 (centres undefined)	1.6	-2.4	.	.	5.5	-15.3
O=C(O)c1ccc(NC2=C(Cl)C(=O)c3ccccc3C2=O)cc1	-1.5	7.0	?	82.7*	9.9	96.3*
CC1CCN(c2ccc(-c3cccs3)nn2)CC1	57.2*	.	88.9*	84.5*	74.8*	79.3*
O=c1c2ccccc2cnn1Cc1ccc(Cl)c(Cl)c1	-1.6	.	-6.9	25.9	-12.9	0.7
CC(C)(C)OC(=O)NCCCC[C@H](NC(=O)c1[nH]cnc1C(=O)N[C@@H](Cc1ccccc1)C(=O)OC(C)(C)C)C(=O)OC(C)(C)C	-21.4	-7.1	34.8	104.1*	12.7	42.3
C[C@@H]1CCCCO[C@@H](CN(C)S(=O)(=O)c2ccc(F)cc2)[C@@H](C)CN([C@H](C)CO)C(=O)c2cc(NC(=O)Cc3ccccc3)ccc2O1	.	4.8	4.5	0.0	-2.8	.
CCc1nc(SCc2ccc(C(=O)OC)o2)n[nH]1	-0.6	-3.9	-0.7	-6.3	-6.0	0.1
CN(C)c1ccc(C=C2SC(=S)NC2=O)cc1	-10.9	51.2*	-85.6	-171.6	-62.4	-26.7
O=C(C[C@H]1CC[C@H](NC(=O)c2ccccc2)[C@@H](CO)O1)NCCc1ccncc1	.	0.2	-4.4	.	3.3	.
C/C=C/c1ccc2c(c1)O[C@@H](CN(C)C(=O)Nc1ccc(F)cc1)[C@@H](C)CN([C@@H](C)CO)S2(=O)=O	.	-11.8	-19.7	.	-69.0	.
CCN(CC)CCn1c(=N)n(CC(O)COc2cccc(C)c2)c2ccccc21 (centres undefined)	-15.5	-31.0	15.5	13.3	24.2	3.8
C[C@@H]1CN([C@@H](C)CO)C(=O)c2cc(NC(=O)CCCN(C)C)ccc2O[C@@H]1CN(C)CC1CCCCC1	.	-3.7	4.2	.	10.2	.
Cc1ccc(C(=O)C[n+]2ccccc2)cc1	67.9*	-4.9	-4.0	-31.2	-8.0	-0.2
CCCC#Cc1ccc2c(c1)O[C@H](CN(C)C(=O)CC1CC1)[C@@H](C)CN([C@@H](C)CO)S2(=O)=O	.	3.0	9.0	.	7.9	.
C=C(C)COc1ccc(-c2n[nH]c(C)c2-c2ccc(OC)c(OC)c2)c(O)c1	3.9	-10.7	61.5*	27.5	-4.9	22.9
